Data reported in PubChem BioAssay AID1159580 (chemical genetic matrix, 2015).
Values joined by “and” are separate entries in the source; they are usually repeats but may differ in a detail not shown here. Equal entries are not always repeated. About 2,000 (36%) of roughly 5,500 compounds were called active. Roughly 18% stayed inconclusive and do not appear here. Rule as the data show it: active = normalized growth mostly below about 0.91 (no sharp cut-off); inconclusive = no clear call, values can overlap the other calls; inactive = mostly above about 0.92. The list shows a part of the results.

Assay: chemical genetic growth profiling, strain panel (AID 1159580);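 also: tested at 20 µM; growth read once vehicle control cultures reached saturation at 30 °C; 1 = growth at the plate median or of vehicle wells; lower values mean less growth of the strain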
Conditions: S. cerevisiae deletion strains, growth OD

Measured: normalized growth

CCOc1ccc(C(=O)c2ccc(O)c(O)c2O)cc1
active: locus YAL021C, strain ccr4, hits give low values 0.754 | locus YAL026C, strain drs2, hits give low values 0.844 | locus YBL061C, strain skt5, hits give low values 0.898 | locus YBR023C, strain chs3, hits give low values 0.84 | locus YBR231C, strain swc5, hits give low values 0.829 | locus YBR279W, strain paf1, hits give low values 0.927 | locus YCL029C, strain bik1, hits give low values 0.857 | locus YCL061C, strain MRC1, hits give low values 0.908 | locus YDL074C, strain BRE1, hits give low values 0.741 | locus YDL101C, strain DUN1, hits give low values 0.849 | locus YDL134C, strain PPH21, hits give low values 0.853 | locus YDL185W, strain tfp1, hits give low values 0.845 | locus YDL192W, strain arf1, hits give low values 0.868 | locus YDR069C, strain doa4, hits give low values 0.703 | locus YDR101C, strain arx1, hits give low values 0.911 | locus YDR137W, strain rgp1, hits give low values 0.701 | locus YDR162C, strain NBP2, hits give low values 0.823 | locus YDR318W, strain mcm21, hits give low values 0.907 | locus YDR334W, strain swr1, hits give low values 0.877 | locus YDR335W, strain msn5, hits give low values 0.858 | locus YDR502C, strain sam2, hits give low values 0.861 | locus YEL003W, strain gim4, hits give low values 0.893 | locus YEL061C, strain CIN8, hits give low values 0.901 | locus YER015W, strain faa2, hits give low values 0.883 | locus YER111C, strain swi4, hits give low values 0.72 | locus YFR010W, strain ubp6, hits give low values 0.854 | locus YGL086W, strain mad1, hits give low values 0.86 | locus YGL173C, strain kem1, hits give low values 0.853 | locus YGL248W, strain PDE1, hits give low values 0.837 | locus YGR078C, strain PAC10, hits give low values 0.821 | locus YGR135W, strain pre9, hits give low values 0.85 | locus YHR027C, strain rpn1, hits give low values 0.869 | locus YHR030C, strain SLT2, hits give low values 0.824 | locus YHR079C, strain IRE1 (second series), hits give low values 0.902 | locus YHR129C, strain ARP1, hits give low values 0.826 | locus YHR142W, strain chs7, hits give low values 0.786 | locus YHR200W, strain rpn10, hits give low values 0.886 | locus YJL095W, strain BCK1 (second series), hits give low values 0.908 | locus YJL095W, strain BCK1, hits give low values 0.784 and 0.833 | locus YJL164C, strain tpk1, hits give low values 0.877 | locus YJL187C, strain SWE1 (second series), hits give low values 0.632 | locus YJL187C, strain SWE1, hits give low values 0.915 | locus YJR066W, strain TOR1, hits give low values 0.812 | locus YKL160W, strain elf1, hits give low values 0.9 | locus YLR058C, strain SHM2, hits give low values 0.631 | locus YLR221C, strain rsa3, hits give low values 0.887 | locus YLR262C, strain YPT6 (second series), hits give low values 0.803 | locus YLR268W, strain sec22, hits give low values 0.84 | locus YLR330W, strain CHS5, hits give low values 0.884 | locus YLR342W, strain FKS1, hits give low values 0.891 | locus YLR357W, strain rsc2, hits give low values 0.691 | locus YLR371W, strain rom2, hits give low values 0.776 | locus YLR418C, strain cdc73, hits give low values 0.715 | locus YML016C, strain PPZ1, hits give low values 0.83 | locus YMR058W, strain fet3, hits give low values 0.384 | locus YMR205C, strain PFK2, hits give low values 0.825 | locus YMR223W, strain ubp8, hits give low values 0.874 | locus YMR231W, strain pep5, hits give low values 0.9 | locus YMR263W, strain SAP30, hits give low values 0.884 | locus YNL153C, strain GIM3, hits give low values 0.853 | locus YNL209W, strain ssb2, hits give low values 0.76 | locus YNL233W, strain BNI4, hits give low values 0.866 | locus YNL271C, strain bni1, hits give low values 0.911 | locus YNL322C, strain KRE1, hits give low values 0.821 | locus YNR052C, strain pop2, hits give low values 0.792 | locus YOL147C, strain pex11, hits give low values 0.84 | locus YOR001W, strain rrp6, hits give low values 0.867 | locus YOR061W, strain CKA2, hits give low values 0.852 | locus YOR069W, strain VPS5, hits give low values 0.88 | locus YOR083W, strain WHI5, hits give low values 0.887 | locus YOR106W, strain vam3, hits give low values 0.711 | locus YOR144C, strain elg1, hits give low values 0.867 | locus YOR265W, strain rbl2, hits give low values 0.913 | locus YOR290C, strain snf2, hits give low values 0.67 | locus YPL051W, strain arl3, hits give low values 0.807 | locus YPL078C, strain atp4, hits give low values 0.885 | locus YPL106C, strain sse1, hits give low values 0.839 | locus YPR163C, strain tif3, hits give low values 0.901 | locus YPR167C, strain met16, hits give low values 0.897 | strain wtn01, hits give low values 0.864
inactive: locus YAL030W, strain snc1, hits give low values 0.936 | locus YBR009C, strain hhf1, hits give low values 0.926 | locus YBR021W, strain FUR4, hits give low values 0.926 | locus YBR171W, strain sec66, hits give low values 0.899 | locus YBR229C, strain ROT2, hits give low values 0.979 | locus YCL011C, strain gbp2, hits give low values 0.945 | locus YCL016C, strain dcc1, hits give low values 0.919 | locus YCL069W, strain vba3, hits give low values 0.96 | locus YCR088W, strain abp1, hits give low values 0.949 | locus YDL005C, strain med2, hits give low values 0.973 | locus YDL035C, strain GPR1, hits give low values 0.899 | locus YDL040C, strain nat1, hits give low values 0.971 | locus YDR001C, strain nth1, hits give low values 0.963 | locus YDR159W, strain sac3, hits give low values 0.924 | locus YDR195W, strain ref2 1.04 | locus YDR297W, strain sur2, hits give low values 0.928 | locus YDR388W, hits give low values 0.955 | locus YDR392W, strain spt3, hits give low values 0.87 | locus YEL037C, strain rad23, hits give low values 0.928 | locus YEL061C, strain CIN8 (second series), hits give low values 0.958 | locus YER016W, strain bim1, hits give low values 0.924 | locus YER110C, hits give low values 0.989 | locus YER155C, strain BEM2 (second series), hits give low values 0.902 | locus YER155C, strain BEM2, hits give low values 0.991 | locus YER167W, strain BCK2, hits give low values 0.953 | locus YGL078C, strain dbp3, hits give low values 0.965 | locus YGL167C, strain pmr1, hits give low values 0.917 | locus YGL227W, strain vid30, hits give low values 0.982 | locus YGL240W, strain doc1, hits give low values 0.955 | locus YGL253W, strain hxk2, hits give low values 0.928 | locus YGR252W, strain gcn5, hits give low values 0.861 | locus YHR013C, strain ard1, hits give low values 0.852 | locus YHR079C, strain IRE1, hits give low values 0.898 | locus YHR094C, strain hxt1, hits give low values 0.993 | locus YIL066C, strain RNR3, hits give low values 0.88 | locus YIL073C, strain SPO22, hits give low values 0.848 | locus YIL125W, strain kgd1, hits give low values 0.951 | locus YIR030C, strain dcg1, hits give low values 0.976 | locus YJL092W, strain hpr5, hits give low values 0.955 | locus YJL115W, strain asf1, hits give low values 0.966 | locus YJL129C, strain trk1, hits give low values 0.944 | locus YJL134W, strain LCB3, hits give low values 0.968 | locus YJL154C, strain vps35, hits give low values 0.953 | locus YJL166W, strain qcr8, hits give low values 0.933 | locus YJL168C, strain set2, hits give low values 0.963 | locus YJR075W, strain HOC1, hits give low values 0.928 | locus YKL009W, strain mrt4, hits give low values 0.983 | locus YKL068W, hits give low values 0.97 | locus YKL085W, strain MDH1 (second series), hits give low values 0.967 | locus YKL085W, strain MDH1, hits give low values 0.967 | locus YKR001C, strain vps1, hits give low values 0.916 | locus YKR026C, strain gcn3, hits give low values 0.941 | locus YKR091W, strain srl3, hits give low values 0.965 | locus YLL001W, strain dnm1, hits give low values 0.932 | locus YLL026W, hits give low values 0.952 | locus YLL041C, strain sdh2, hits give low values 0.937 | locus YLR027C, strain aat2, hits give low values 0.947 | locus YLR039C, strain RIC1, hits give low values 0.777 | locus YLR102C, strain apc9, hits give low values 0.995 | locus YLR113W, strain HOG1, hits give low values 0.903 | locus YLR258W, strain gsy2, hits give low values 0.934 | locus YLR262C, strain YPT6, hits give low values 0.896 | locus YLR320W, strain mms22, hits give low values 0.88 | locus YLR370C, strain arc18, hits give low values 0.95 | locus YLR384C, strain iki3, hits give low values 0.936 | locus YML032C, strain rad52, hits give low values 0.994 | locus YML120C, strain ndi1, hits give low values 0.928 | locus YML124C, strain tub3, hits give low values 0.967 | locus YMR078C, strain ctf18, hits give low values 0.965 | locus YMR125W, strain sto1, hits give low values 0.958 | locus YMR129W, hits give low values 0.963 | locus YMR307W, strain GAS1, hits give low values 0.787 | locus YNL067W, strain RPL9B, hits give low values 0.869 | locus YNL071W, strain lat1, hits give low values 0.963 | locus YNL183C, strain NPR1, hits give low values 0.852 | locus YNL248C, strain rpa49, hits give low values 0.98 | locus YNL250W, strain rad50, hits give low values 0.981 | locus YNL298W, strain CLA4, hits give low values 0.941 | locus YNL307C, strain MCK1, hits give low values 0.951 | locus YNL322C, strain KRE1 (second series), hits give low values 0.943 | locus YNR049C, strain mso1, hits give low values 0.954 | locus YOL006C, strain TOP1, hits give low values 0.656 | locus YOL012C, strain htz1 0.425 | locus YOR070C, strain gyp1, hits give low values 0.941 | locus YOR080W, strain dia2, hits give low values 0.954 | locus YOR136W, strain idh2, hits give low values 0.962 | locus YOR184W, strain ser1, hits give low values 0.882 | locus YOR231W, strain MKK1, hits give low values 0.931 | locus YOR270C, strain vph1, hits give low values 0.81 | locus YOR316C, strain cot1, hits give low values 0.983 | locus YPL055C, strain LGE1, hits give low values 0.841 | locus YPL240C, strain hsp82, hits give low values 0.949 | locus YPL241C, strain CIN2, hits give low values 0.969 | locus YPL256C, strain CLN2, hits give low values 0.984 | locus YPR119W, strain clb2, hits give low values 0.991 | locus YPR141C, strain kar3, hits give low values 0.964
